Experimental data published in PubChem BioAssay (NCATS).
Where “and” joins values, the source holds several entries; their conditions need not be identical. Equal entries are not always repeated. Inconclusive results are not listed. Calls of active or inactive are those of the source. Unless noted, calls come from the whole dose curve; as a rule, active = well fitted curve in the direction sought with a large enough effect; inconclusive = small, poorly fitted or top-dose-only effect, or another doubt; inactive = no such curve, though single readings can be large; an effect the other way counts as inactive or inconclusive.

Assays:
[1] = Cell Viability - MRC5 (AID 434; calls by dose curve;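 note: potency is the fitted concentration of half-maximal effect; potency reflects cytotoxicity seen as loss of intracellular ATP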); details: MRC5 lung fibroblast viability, qHTS
Summary of the method: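 MRC5 normal human lung fibroblasts, 1500 cells/well, exposed to compound for 40 hr at 37 C. Cellular ATP was read by CellTiter-Glo luminescence; data normalized to DMSO and 100 uM tamoxifen, with AC50 from Hill fits.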

[2] = Cell Viability - HUV-EC-C (AID 542); details: HUV-EC-C endothelial cell viability, qHTS; series mostly up to 92.2 µM; note: % is set by controls: 0 for no effect and ±100 for the full control effect; nearly all actives have a fitted effect of over 35% in size
Summary of the method: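 HUV-EC-C human vascular endothelial cells, 1000/well, exposed to compound for 40 hr at 37 °C in complete medium. Intracellular ATP was read by CellTiter-Glo luminescence. AC50 came from Hill-equation fits of concentration-response data.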

[3] = Cellular Toxicity (caspase-3) HepG2 (AID 654); details: HepG2 caspase-3 activation, luminescence; series mostly up to 92.2 µM;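 note: cells exposed to compound for 16 hours before reading; 0% = DMSO alone and 100% = caspase signal from 100 µM tamoxifen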
Summary of the method: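 HepG2 cells (1500/well) were treated 16 h at 37 °C in complete medium, then caspase 3/7 activity was read by Caspase-Glo luminescence. Data were normalized to DMSO and 100 uM tamoxifen; AC50 came from Hill-equation fits of qHTS concentration-response.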

[4] = Cellular Toxicity (caspase-3) HUV-EC-C (AID 656); details: HUV-EC-C cells, caspase-3 activation (apoptosis); series mostly up to 92.2 µM
Summary of the method: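 qHTS; HUV-EC-C, 1000 cells/well; 5 hr settle, 16 hr cmpd, 37°C; Caspase-Glo 3/7, 20 min RT; luminescence. Norm: DMSO = 0%, tamoxifen 100 uM = 100%. Hill-fit AC50.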

[5] = Cellular Toxicity (caspase-3) SHSY5Y (AID 657); details: SH-SY5Y caspase-3 activation; series mostly up to 91.7 µM
Summary of the method: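 qHTS, SH-SY5Y, 1500 cells/well, 5 h pre-incubation 37 °C; compound 16 h 37 °C; Caspase-Glo 3/7 1 h RT; luminescence. Norm.: DMSO = 0, 10 uM staurosporine = 100%. Hill fit → AC50.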

[6] = Cellular Toxicity (caspase-3) Mesangial (AID 660); details: mesangial cells, normalized: DMSO 0%, 100 µM tamoxifen 100%; series mostly up to 91.7 µM
Summary of the method: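 Human renal glomerular mesangial cells, 1000/well, 5 h at 37 C before 16 h compound treatment. Caspase-Glo 3/7 luminescence after 20 min; normalized to DMSO and 100 uM tamoxifen, AC50 from Hill fit.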

[7] = Cellular Toxicity (caspase-3) SK-N-SH (AID 661); details: SK-N-SH caspase-3 activation, qHTS, DMSO as zero, staurosporine as full; series mostly up to 91.7 µM
Summary of the method: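 Human SK-N-SH neuroblastoma cells, 1500/well, were exposed to compounds for 16 hours at 37 °C. Caspase-Glo 3/7 luminescence was normalized to DMSO (basal) and 10 uM staurosporine (100%), and AC50 came from a Hill fit.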

[8] = Cellular Toxicity (caspase-3) H-4-II-E (AID 663); details: H-4-II-E rat hepatoma; Potency: caspase-3 activation; series mostly up to 92.2 µM;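 note: cells exposed to compound for 16 hr before readout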
Summary of the method: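 Rat hepatoma H-4-II-E cells (1500/well) plated 5 hr, then exposed to compound titrations for 16 hr at 37 °C. Caspase-Glo 3/7 luminescence read after 20 min at RT; data normalized to DMSO and 100 uM tamoxifen, AC50 from Hill fits.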

[9] = Cellular Toxicity (caspase-3) N2a (AID 665); details: N2a cells, luminescence, normalized: DMSO 0%, 10 µM staurosporine 100%; series mostly up to 92.2 µM;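 note: compound exposure lasted 16 h at 37 °C before readout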
Summary of the method: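 Mouse N2a neuroblastoma cells, 1500 per well, treated 16 h at 37 °C in complete medium; caspase-3/7 activity by Caspase-Glo luminescence after 1 h. Normalized to DMSO and 10 uM staurosporine; AC50 from Hill fits.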

[10] = Cellular Toxicity (caspase-3) NIH 3T3 (AID 666); details: NIH 3T3 caspase-3 activation, apoptosis/toxicity, 0% DMSO, 100% is 100 µM tamoxifen; series mostly up to 92.2 µM;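 note: caspase signal read after 16 h compound exposure; 0% = DMSO basal and 100% = 100 µM tamoxifen stimulation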
Summary of the method: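 Mouse NIH 3T3 fibroblasts (1000/well) treated 16 h at 37 C; caspase-3/7 activity measured by Caspase-Glo 3/7 luminescence after 20 min. Normalized to DMSO and 100 uM tamoxifen; AC50 from Hill fits.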

[11] = Cellular Toxicity (caspase-3) Renal Proximal Tubule (AID 667); details: renal proximal tubule cells, primary cells freshly taken from rat; Potency: caspase-3 activation; series mostly up to 91.7 µM;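 note: cells exposed to compound for 16 hours at 37 °C before detection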
Summary of the method: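 AC50 derived by standard Hill fit of concentration-response data, normalized between DMSO basal and 10 uM staurosporine as 100% stimulation. Cells: primary rat kidney proximal tubule, 16 h treatment at 37 °C.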

[12] = MultiTox-Fluor Cytotoxicity Assay - LYMP1-001 - Dead Cells (AID 946); details: LYMP1-001 lymphoblastoid cells, dead-cell protease fluorescence; series mostly up to 92.2 µM;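 note: 0% = DMSO and 100% = tetraoctylammonium bromide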
Summary of the method: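 LYMP1-001 lymphoblastoid cells (2500/well) treated 16 h at 37 C. Dead-cell protease cleavage of bis-AAF-R110 read at Ex/Em 485/520. Normalized to DMSO and 15 uM tetraoctylammonium bromide; AC50 from Hill fits.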

[13] = MultiTox-Fluor Cytotoxicity Assay - LYMP1-003 - Dead Cells (AID 961); details: LYMP1-003 lymphoblastoid cells, dead-cell protease fluorescence; series mostly up to 92.2 µM;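 note: 0% = DMSO and 100% = tetraoctylammonium bromide; nearly all actives have a fitted effect of over 70% in size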
Summary of the method: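 LYMP1-003 human lymphoblastoid cells (2500/well) exposed to compound 16 h at 37 C in complete medium; dead-cell protease read with bis-AAF-R110 fluorescence (Ex/Em 485/520) after 60 min at room temperature. Normalized to DMSO and 15 uM tetraoctylammonium bromide; AC50 from Hill fit.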

[14] = MultiTox-Fluor Cytotoxicity Assay - LYMP1-003 - Live Cells (AID 962); details: LYMP1-003 lymphoblastoid cells, MultiTox-Fluor live-cell protease fluorescence; series mostly up to 92.2 µM;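 note: 0% = DMSO only and full loss = 92 µM tetraoctylammonium bromide; cytotoxic hits lower the live-cell protease signal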
Summary of the method: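 LYMP1-003 lymphoblastoid cells, 2500/well in complete medium, treated 16 h at 37 C; live-cell protease cleavage of GF-AFC read by fluorescence (Ex/Em 405/510) after 60 min reagent; AC50 from Hill fits of concentration-response.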

[15] = Cell Viability - LYMP1-003 - Assay at 24 hr (AID 963); details: LYMP1-003 lymphoblastoid cell viability; series mostly up to 92.2 µM;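 note: plate controls were DMSO only for no effect and tetraoctylammonium bromide positive control for full effect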
Summary of the method: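 Human lymphoblastoid LYMP1-003 cells, 2500/well, treated 24 h at 37 C in complete medium. Viability read as intracellular ATP by CellTiter-Glo luminescence after 30 min at room temperature; AC50 from Hill-equation fits of qHTS concentration-response.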

[16] = Cell Viability - LYMP1-002 - Assay at 24 hr (AID 993); details: LYMP1-002 lymphoblastoid cells viability; series mostly up to 92.2 µM; note: % is set by controls: 0 for no effect and ±100 for the full control effect
Summary of the method: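 Human lymphoblastoid LYMP1-002 cells (2500/well) treated 24 h at 37 °C; viability as intracellular ATP by CellTiter-Glo luminescence. Tetraoctylammonium bromide as positive control; AC50 from Hill-equation fits of qHTS concentration-response.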

[17] = qHTS Assay for Identification of Small Molecule Inducers of Hypoxia Response (AID 2120; active = well fitted curve in the direction sought with a large enough effect in the signal ratio, with a control signal flat, not every such curve was filed as active; the % refers to the signal ratio; note: 0% is about no effect); details: hypoxia response reporter cells, beta-lactamase ratio readout; series mostly up to 104 µM
Summary of the method: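 HRE-bla ME-180 cells in Opti-MEM with 0.5% dialyzed FBS, pre-plated 4-5 h, then compound titration for 17 h at 37 degrees Celsius. CCF4 loaded 2.5 h at room temperature; 460/530 nm ratio gave %Activity and AC50 for induction.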

[18] = biological target: Peroxisome proliferator-activated receptor alpha (Homo sapiens) (UniProt Q07869); experiment: qHTS assay for small molecule agonists of the peroxisome proliferator-activated receptor alpha (PPARalpha) signaling pathway (AID 651778); details: PathHunter PPARalpha complementation, chemiluminescence, 6 h; max response: hits give high values; note: % of control where 0% means no effect
Sequence of Peroxisome proliferator-activated receptor alpha (Homo sapiens) (Q07869 whole entry, looked up, the tested form may be a part): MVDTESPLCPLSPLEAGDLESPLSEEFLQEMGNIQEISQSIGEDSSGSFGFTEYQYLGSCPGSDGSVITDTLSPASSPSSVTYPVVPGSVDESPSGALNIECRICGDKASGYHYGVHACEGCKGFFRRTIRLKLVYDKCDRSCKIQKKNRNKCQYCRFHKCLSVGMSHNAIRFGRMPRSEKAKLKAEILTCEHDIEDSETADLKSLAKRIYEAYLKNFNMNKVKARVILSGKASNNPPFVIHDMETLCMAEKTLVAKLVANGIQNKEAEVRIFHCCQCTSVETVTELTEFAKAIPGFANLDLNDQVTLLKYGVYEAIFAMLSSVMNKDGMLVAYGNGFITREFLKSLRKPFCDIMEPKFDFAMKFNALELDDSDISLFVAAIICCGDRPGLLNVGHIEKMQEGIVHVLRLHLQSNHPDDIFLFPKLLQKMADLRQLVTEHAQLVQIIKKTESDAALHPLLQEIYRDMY
Summary of the method: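 Enzyme-fragment complementation assay in which ligand-bound PPARalpha translocates and forms an active enzyme that generates chemiluminescence. Cells were plated overnight, exposed to compound for 6 hr at 37 C, and then given detection reagent for 60 min at room temperature.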

[19] = qHTS assay for small molecule agonists of the antioxidant response element (ARE) signaling pathway measured by Nrf2-dependant transcriptional activity - cell viability counter screen (AID 720653; active = well fitted curve in the direction sought with a large enough effect in the repeat runs; an effect the other way counts as inactive or inconclusive; note: % is set by controls: 0 for no effect and ±100 for the full control effect); details: ARE-bla HepG2 viability, CellTiter-Glo ATP luminescence, 16 h; max response: hits give low values
Summary of the method: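 ARE-bla HepG2 cells treated with compounds for 16 h at 37C; this counter screen measures viability as intracellular ATP by CellTiter-Glo luminescence after 30 min at room temperature.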

[20] = qHTS assay for cell viability of the p53RE-bla HCT-116 cell line (AID 743292); details: p53RE-bla HCT-116 viability, ATP luminescence, 16 h; series mostly up to 95 µM; note: % is set by controls: 0 for no effect and ±100 for the full control effect; nearly all actives have a fitted effect of over 55% in size
Summary of the method: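 ATP-based luminescent viability (CellTiter-Glo, 30 min RT) after 16 h compound treatment at 37 C of p53RE-bla HCT-116 cells, seeded at 4,000 cells/well and rested 5 h before dosing.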

O=[N+]([O-])c1ccccc1Nc1ccccc1
inactive: Potency [1] > 92 µM | Potency [2] | Potency [3] | Potency [4] | Potency [5] | outcome [6] | outcome [7] | Potency [8] | outcome [9] | outcome [10] | Potency [11] | Potency [12] | Potency [13] | Potency [14] | Potency [15] | Potency [16] | Potency [17] | max response [18] -0.358% | max response [19] -2.68% | Potency [20]

COc1ccc(C)cc1N
inactive: Potency [1] > 92 µM | Potency [2] | Potency [3] | Potency [4] | Potency [5] | outcome [6] | outcome [7] | Potency [8] | outcome [9] | outcome [10] | Potency [11] | Potency [12] | Potency [13] | Potency [14] | Potency [15] | Potency [16] | Potency [17] | max response [18] -6.24% | max response [19] -10.4% | Potency [20]

CC(=O)c1ccc(Cl)c(Cl)c1Cl
inactive: Potency [1] > 92 µM | Potency [2] | Potency [3] | Potency [4] | Potency [5] | outcome [6] | outcome [7] | Potency [8] | outcome [9] | outcome [10] | Potency [11] | Potency [12] | Potency [13] | Potency [14] | Potency [15] | Potency [16] | Potency [17] | max response [18] -0.114% | max response [19] 4.27% | Potency [20]

CCC(Cl)CC(Cl)C(Cl)C(Cl)C(Cl)C(C)Cl (stereo not given)
inactive: Potency [1] > 92 µM | Potency [2] | Potency [3] | Potency [4] | Potency [5] | outcome [6] | outcome [7] | Potency [8] | outcome [9] | outcome [10] | Potency [11] | Potency [12] | Potency [13] | Potency [14] | Potency [15] | Potency [16] | Potency [17] | max response [18] -3.58% | max response [19] -9.68% | Potency [20]

CCCCC(CC)COC(=O)COc1ccc(Cl)cc1Cl (stereo not given)
inactive: Potency [1] > 92 µM | Potency [2] | Potency [3] | Potency [4] | Potency [5] | outcome [6] | outcome [7] | Potency [8] | outcome [9] | outcome [10] | Potency [11] | Potency [12] | Potency [13] | Potency [14] | Potency [15] | Potency [16] | Potency [17] | max response [18] -1.4% and -1.03% | max response [19] -8.61% and -1.82% | Potency [20]

C=Cc1cccc(C)c1
inactive: Potency [1] > 92 µM | Potency [2] | Potency [3] | Potency [4] | Potency [5] | outcome [6] | outcome [7] | Potency [8] | outcome [9] | outcome [10] | Potency [11] | Potency [12] | Potency [13] | Potency [14] | Potency [15] | Potency [16] | Potency [17] | max response [18] -4.17% | max response [19] 10.9% | Potency [20]

Oc1c(Cl)cc(Cl)c(Cl)c1Cl
inactive: Potency [1] > 92 µM | Potency [2] | Potency [3] | Potency [4] | Potency [5] | outcome [6] | outcome [7] | Potency [8] | outcome [9] | outcome [10] | Potency [11] | Potency [12] | Potency [13] | Potency [14] | Potency [15] | Potency [16] | Potency [17] | max response [18] 4.27% | max response [19] -1.59% and 6.5% | Potency [20]
